Laboratory results as given in PubChem BioAssay (NCATS).
Results filed as inconclusive are left out. Where a call stands in place of a potency, no number is given. The source made the active and inactive calls. Calls follow the shape of the dose curve; as a rule, active = well fitted cell-killing curve with a large enough effect; inconclusive = small, poorly fitted or top-dose-only effect, or effect the other way; inactive = no such curve, though single readings can be large or run the other way.

Assay: Quantitative High-Throughput drug screen in 47 multiple myeloma cell lines against the NCATS MIPE library collection: JJN3_DSMZ cell viability assay (AID 1918966; also: nearly all actives have a fitted effect of over 50% in size)
Conditions: JJN3 myeloma cells viability, CellTiter-Glo ATP, 48 h; series mostly up to 45.8 µM
In short: (§1)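 Myeloma cells (500 per well) were exposed to MIPE 4.0 compounds by pin transfer and incubated 48 hours at 37C, 5% CO2. Viability was read as ATP by CellTiter-Glo luminescence, normalised to DMSO (100%) and media-only (0%) wells.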
Potency is read from the fitted curve at half-maximal effect.

| Compound | Potency |
| --- | --- |
| CC(C)N(CCNC(=O)CN1CCCC1=O)C(C)C | inactive |
| CC[C@@]1(O)C(=O)OCc2c1cc1n(c2=O)Cc2cc3ccccc3nc2-1 | 0.743 µM (active) |
| COc1ccc2c(c[n+](C)c3c4cc5c(cc4ccc23)OCO5)c1OC | 2.64 µM (active) |
| O=S(=O)(CC1CS1)c1ccc(Oc2ccccc2)cc1 (configuration not stated) | 11.8 µM (active) |
| C[C@@H]1[C@H](O)[C@@H](C)C=CC=CCCC=CC=CC=CC=C[C@H](O[C@H]2O[C@@H](C)[C@H](O)[C@@H](N)[C@@H]2O)CC2O[C@](O)(C[C@@H](O)[C@H](O)CC[C@@H](O)C[C@@H](O)C[C@@H](O)CC(=O)O[C@H]1C)C[C@H](O)[C@H]2C(=O)O | inactive |
| CO[C@H]1CCC(O[C@H]2C[C@H]([C@]3(C)CC[C@]4(C[C@H](O)[C@@H](C)[C@@H]([C@@H](C)C=C(C)C(=O)[C@H](C)C[C@H](C)C(=O)O)O4)O3)O[C@]3(O[C@@H]([C@H]4O[C@@](O)(CO)[C@H](C)C[C@H]4C)C[C@H]3C)[C@H]2C)O[C@H]1C (some centres not stated) | 0.526 µM (active) |
| CCOP(=O)(OCC)C(C)NC(=O)N(CCCl)N=O (configuration not stated) | inactive |
| CCNC(=O)C[C@@H]1N=C(c2ccc(Cl)cc2)c2cc(OC)ccc2-n2c(C)nnc21 | 0.148 µM (active) |
| O=S(=O)(F)Cc1ccccc1 | inactive |
| Cc1c(C(=O)Nc2cccc(C(F)(F)F)c2)cc(-c2ccccc2)n1CCCN1CCOCC1 | 16.6 µM (active) |
| CN(C)[C@@H]1C(=O)C(C(N)=O)=C(O)[C@@]2(O)C(=O)C3=C(O)c4c(O)cccc4[C@@](C)(O)[C@H]3[C@H](O)[C@@H]12 | 9.35 µM (active) |
| C[C@@H]1CC[C@H]2[C@@H](C)C(=O)O[C@@H]3O[C@@]4(C)CC[C@H]1[C@]32OO4 | 0.0132 µM (active) |
| O=c1[nH]c2ccccc2n1C1CCN(Cc2ccc(-c3[nH]c4cc5ncnc5cc4nc3-c3ccccc3)cc2)CC1 | 29.6 µM (active) |
| C[C@]12COC(=O)C[C@@H]1CC[C@@H]1[C@H]2CC[C@@]2(C)[C@H]1CC[C@]2(C)O | inactive |
| CC(C)N[C@@H]1CCn2c(=O)[nH]c3cccc(c32)[C@@H]1O | 9.35 µM (active) |
| C[C@@]12OC(=O)[C@]1([C@@H](O)[C@@H]1C=CCCC1)NC(=O)[C@H]2CCCl | 0.0332 µM (active) |
| COc1cc([C@@H]2c3cc4c(cc3[C@@H](O)C3COC(=O)C32)OCO4)cc(OC)c1O (some centres not stated) | 0.118 µM (active) |
| C[C@@H]1O[C@@H](O[C@@H]2C=C3CC[C@@H]4[C@@H](CC[C@]5(C)[C@H](c6ccc(=O)oc6)CC[C@@]45O)[C@@]3(C)CC2)[C@H](O)[C@H](O)[C@H]1O | 0.0469 µM (active) |

Assay: Quantitative High-Throughput drug screen in 47 multiple myeloma cell lines against the NCATS MIPE library collection: H1112_PLB cell viability assay (AID 1918967; also: nearly all actives have a fitted effect of over 30% in size)
Conditions: H1112 myeloma cells viability, ATP luminescence, 48 h; series mostly up to 45.8 µM
In short: as §1

| Compound | Potency |
| --- | --- |
| CC(C)N(CCNC(=O)CN1CCCC1=O)C(C)C | inactive |
| CC[C@@]1(O)C(=O)OCc2c1cc1n(c2=O)Cc2cc3ccccc3nc2-1 | 0.059 µM (active) |
| CCOC(=O)c1c(C(C#N)=CN)c2ccc(Cl)c(Cl)c2n1C | inactive |
| COc1ccc2c(c[n+](C)c3c4cc5c(cc4ccc23)OCO5)c1OC | 7.43 µM (active) |
| C[C@@H]1[C@H](O)[C@@H](C)C=CC=CCCC=CC=CC=CC=C[C@H](O[C@H]2O[C@@H](C)[C@H](O)[C@@H](N)[C@@H]2O)CC2O[C@](O)(C[C@@H](O)[C@H](O)CC[C@@H](O)C[C@@H](O)C[C@@H](O)CC(=O)O[C@H]1C)C[C@H](O)[C@H]2C(=O)O | inactive |
| CO[C@H]1CCC(O[C@H]2C[C@H]([C@]3(C)CC[C@]4(C[C@H](O)[C@@H](C)[C@@H]([C@@H](C)C=C(C)C(=O)[C@H](C)C[C@H](C)C(=O)O)O4)O3)O[C@]3(O[C@@H]([C@H]4O[C@@](O)(CO)[C@H](C)C[C@H]4C)C[C@H]3C)[C@H]2C)O[C@H]1C (some centres not stated) | 0.662 µM (active) |
| CCOP(=O)(OCC)C(C)NC(=O)N(CCCl)N=O (configuration not stated) | inactive |
| C[C@]12CCC(=O)C(O)=C1CC[C@@H]1[C@H]3CCC(=O)[C@@]3(C)CC[C@@H]12 | inactive |
| CCNC(=O)C[C@@H]1N=C(c2ccc(Cl)cc2)c2cc(OC)ccc2-n2c(C)nnc21 | 0.743 µM (active) |
| O=S(=O)(F)Cc1ccccc1 | inactive |
| Cc1c(C(=O)Nc2cccc(C(F)(F)F)c2)cc(-c2ccccc2)n1CCCN1CCOCC1 | 3.72 µM (active) |
| CN(C)[C@@H]1C(=O)C(C(N)=O)=C(O)[C@@]2(O)C(=O)C3=C(O)c4c(O)cccc4[C@@](C)(O)[C@H]3[C@H](O)[C@@H]12 | inactive |
| C[C@H]([C@H](O)CCC(C)(C)O)[C@H]1CC[C@@]2(O)C3=CC(=O)[C@@H]4C[C@@H](O)[C@@H](O)C[C@]4(C)[C@@H]3CC[C@]12C | inactive |
| CC(=CCCC1=CCC(C2=CC(=O)OC2O)OC1O)CCC1=C(C)CCCC1(C)C (configuration not stated) | inactive |
| CCCN1CCO[C@@H]2c3cc(O)ccc3OC[C@@H]21 | inactive |
| CCN(CC)C(=O)c1ccc(C2=CC3(CCNCC3)Oc3cccc(O)c32)cc1 | inactive |
| CCC(=O)OC1CCC2C3CCC4=CC(=O)CC[C@@]4(C)C3CC[C@]12C (some centres not stated) | inactive |
| O=c1[nH]c2ccccc2n1C1CCN(Cc2ccc(-c3[nH]c4cc5ncnc5cc4nc3-c3ccccc3)cc2)CC1 | 0.833 µM (active) |
| C[C@]12COC(=O)C[C@@H]1CC[C@@H]1[C@H]2CC[C@@]2(C)[C@H]1CC[C@]2(C)O | inactive |
| CC(C)N[C@@H]1CCn2c(=O)[nH]c3cccc(c32)[C@@H]1O | 7.43 µM (active) |
| c1ccc2c(CN3CCNCC3)cccc2c1 | inactive |
| CC(=O)N(C)c1cccc(-c2ccnc3c(C(=O)c4cccs4)cnn23)c1 | inactive |
| CN(C)NC(=O)CCC(=O)O | inactive |
| C[C@@]12OC(=O)[C@]1([C@@H](O)[C@@H]1C=CCCC1)NC(=O)[C@H]2CCCl | 0.0235 µM (active) |
| COc1cc([C@@H]2c3cc4c(cc3[C@@H](O)C3COC(=O)C32)OCO4)cc(OC)c1O (some centres not stated) | 0.0526 µM (active) |
| CSCC[C@@H](NC(=O)[C@@H](Cc1ccccc1)NC(=O)CNC(=O)CNC(=O)[C@@H](N)Cc1ccc(O)cc1)C(=O)O | inactive |
| C[C@@H]1O[C@@H](O[C@@H]2C=C3CC[C@@H]4[C@@H](CC[C@]5(C)[C@H](c6ccc(=O)oc6)CC[C@@]45O)[C@@]3(C)CC2)[C@H](O)[C@H](O)[C@H]1O | 0.0418 µM (active) |
| C#C[C@]1(O)C=C[C@@H]2[C@@H]3CCC4=CC(=O)CC[C@@H]4[C@H]3CC[C@@]21CC | inactive |
| COc1ccc(CC2NCCc3cc(OC)c(OC)cc32)cc1OC (configuration not stated) | inactive |
